About 83,000 compounds went through this panel and 20% of them were active in at least one assay; those are over-represented in the sample as a whole.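 Note: values are percent growth. 100 is the growth of untreated cells, values between 100 and 0 indicate rising inhibition; between -100 and 0 indicates cell death.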 The source made the active and inactive calls. How the source made its calls: active means growth percent below 10; inactive means the rest.
These compounds were tested on HL-60(TB) leukemia (assay: NCI-60 one-dose screen, 48 h (100 = growth as untreated, 0 = no growth, -100 = all killed)). Settings: 10 µM unless noted.

| SMILES | growth |
| --- | --- |
| NC(=O)c1cc(Br)ccc1NC(=O)/C=C/c1ccccc1 | -22.9% (active) |
| NC(=NCCCOc1ccc(F)cc1)Nc1ccc(Cl)c(Cl)c1 | 48.2% (inactive) |
| Nc1ccccc1-c1ccc(-c2ccc(Cl)cc2)c2c1[nH]c1ccccc12 | 70.9% (inactive) |
| Fc1ccc(COc2ccc(Nc3ncnc4sc5c(c34)CCCC5)cc2)cc1 | 87.4% (inactive) |
| CO[C@@H]1[C@H](N(C)C(=O)c2ccccc2)C[C@@H]2O[C@]1(C)n1c3ccccc3c3c4c(c5c6ccccc6n2c5c31)C(=O)NC4=O | 78.9% (inactive) |
| CC(C)(C)c1ccc(C2CC(=O)C3=C(C2)Nc2ccccc2N(C(=O)c2ccccc2Cl)C3c2ccc(F)cc2)cc1 (stereo not given) | -19.8% (active) |
| CCCCCCCCCCCCCCCC[N+](C)(CCO)Cc1cnc[nH]1 (stereo not given) | -80.6% (active) |
| COc1ccc(C(c2cc(OC)c(OC)c(OC)c2)N2CCCC2)cc1 (stereo not given) | 35.5% (inactive) |
| Fc1ccc(-c2nnc(/C=C/c3cn(-c4ccccc4)nc3-c3ccccc3)o2)cc1 | 94.2% (inactive) |
| ClCCOCCOc1ccc(C2CCCCC2)cc1 | 105% (inactive) |
| C=C(C)[C@@H]1CC[C@]2(C(=O)OC)CC[C@]3(C)[C@H](CC[C@@H]4[C@@]5(C)C/C(=C/c6cccc(I)c6)C(=O)C(C)(C)[C@@H]5CC[C@]43C)[C@@H]12 | 97.6% (inactive) |
| CCOC(=O)N1C/C(=C/c2ccc(F)cc2)C(=O)/C(=C/c2ccc(F)cc2)C1 | 4.58% (active) |
| O[C@@H](c1cc(C(F)(F)F)nc2c(C(F)(F)F)cccc12)[C@H]1CCCCN1 | 59.4% (inactive) |
| CCCCN(CCCC)CCCN=c1nc2c(c(N)n1-c1ccccc1)c(=S)n(-c1ccccc1)c(=S)n2-c1ccccc1 | -74.8% (active) |
| Fc1cccc(-c2nc(-c3c[nH]c4ncccc34)cs2)c1 | 97.2% [100 µM] (inactive) |
| N#CC1C(=O)NC(c2ccccc2[N+](=O)[O-])c2sc3c(F)cccc3c21 (stereo not given) | 82.3% (inactive) |
| Cc1ccc(C(=O)O)c(N)c1C | 95.1% (inactive) |
| Cc1ccc(-n2cc(-c3ccccc3)c3c2N=NN2CCN=C32)cc1 | 101% (inactive) |
| O=C(O)c1cc2cc(OCc3ccccc3)ccc2[nH]1 | 112% (inactive) |
| O=C(Nc1cccc(C(=O)N2CCc3ccc(Cl)cc32)c1)c1ccco1 | 1.39% (active) |

| SMILES | growth |
| --- | --- |
| FC(F)(F)c1cc(Nc2ccc3c(OCCCN4CCOCC4)cccc3n2)ccc1Cl | 63.3% (inactive) |
| O=C(Nc1ccccc1Cl)c1cnc2ccc(C3CCNCC3)cn12 | 103% (inactive) |
| COC(=O)/C=C1\S/C(=N\NC(=O)c2cc3ccc2/C=C\c2ccc(cc2)/C=C\3)N(Cc2ccccc2)C1=O | -5.46% (active) |
| COc1ccc(C(=O)N2CCN(C(=O)c3cc(OC)c(OC)c(OC)c3)CC2)cc1OCCCCOc1cc2c(cc1OC)C(=O)N1CCC[C@H]1C=N2 | 147% (inactive) |
| COc1ccc2c(c1)c(-c1nc(-c3c[nH]c4ncccc34)cs1)cn2CCNC(=O)OC(C)(C)C | 69.2% (inactive) |
| Cc1cnc(Nc2ccc(N3CCN(C)CC3)cc2)nc1Nc1ccc(Cl)c(NS(=O)(=O)C(C)(C)C)c1 | -13.4% (active) |
| c1ccc(Nc2ccccn2)nc1 | 101% (inactive) |
| CCNCCNc1cc(-c2ccc(F)cc2)c(C#N)c2nc3ccccc3n12 | -48.8% (active) |
| Oc1c(N=Nc2nn[nH]n2)ccc2ccccc12 | 98.2% (inactive) |
| c1ccc(-c2ccc(-c3ccccc3)[nH]2)cc1 | 91.2% (inactive) |
| COc1ccc(-c2cn[nH]c2-c2cc(OC)c3c(c2)OCO3)cc1 | -29% (active) |
| NC(=Nc1ccccc1)SCCCCSC(N)=Nc1ccccc1 | 79.5% (inactive) |
| c1ccn2nnnc2c1 | 116% (inactive) |
| CC(C)(C)c1ccc(OCCCCCCN2CCNCC2)cc1 | 15.2% (inactive) |
| CC(C)(O)c1cn(CCCCN2C(=O)C(=O)c3ccccc32)nn1 | 97.8% (inactive) |
| CC(=O)n1c2ccccc2c2ccccc21 | 104% (inactive) |
| O=C1/C=C/[C@@H](O)[C@@H]2C[C@@H](O)C[C@H]2/C=C/CCC[C@H](CCc2ccc(NC(=S)Nc3ccc4c(c3)C(=O)OC43c4ccc(O)cc4Oc4cc(O)ccc43)cc2)O1 | 4.65% (active) |
| CCCCCCCCCCOC(=O)c1nn(C(C)=O)c2cc(C)c(C)cc12 | 101% (inactive) |
| C=C1C(=O)O[C@H]2[C@H]1CC/C(C(=O)NCCCCCCCCNC(=O)/C1=C/CC[C@@]3(C)O[C@H]3[C@H]3OC(=O)C(=C)[C@@H]3CC1)=C\CC[C@@]1(C)O[C@@H]21 | 6.59% (active) |
| C/C=C(/C)C(=O)OC1C=C(CO)C(=O)C(OC(=O)/C(C)=C\C)C1C(C)C (stereo not given) | -32% (active) |

Source: PubChem BioAssay (NCI)
